Hits are enriched below; roughly 2.4% of the tested compounds scored in any of these assays.
GLP1R ag: activates the human GLP-1 receptor. P43220. HEK293 GLP-1R CRE-luciferase, luminescence, 4-6 h; cells express a hypersensitive GLP-1R form. Potency, µM (top dose mostly 45.6 µM), inactives show top-dose activation, usual class: activators. 380,000 compounds, 0.007% hits. AID 624172; also: potency is read from the fitted curve at half-maximal effect; % of control where 0% means no effect
Target sequence (P43220 whole entry, looked up): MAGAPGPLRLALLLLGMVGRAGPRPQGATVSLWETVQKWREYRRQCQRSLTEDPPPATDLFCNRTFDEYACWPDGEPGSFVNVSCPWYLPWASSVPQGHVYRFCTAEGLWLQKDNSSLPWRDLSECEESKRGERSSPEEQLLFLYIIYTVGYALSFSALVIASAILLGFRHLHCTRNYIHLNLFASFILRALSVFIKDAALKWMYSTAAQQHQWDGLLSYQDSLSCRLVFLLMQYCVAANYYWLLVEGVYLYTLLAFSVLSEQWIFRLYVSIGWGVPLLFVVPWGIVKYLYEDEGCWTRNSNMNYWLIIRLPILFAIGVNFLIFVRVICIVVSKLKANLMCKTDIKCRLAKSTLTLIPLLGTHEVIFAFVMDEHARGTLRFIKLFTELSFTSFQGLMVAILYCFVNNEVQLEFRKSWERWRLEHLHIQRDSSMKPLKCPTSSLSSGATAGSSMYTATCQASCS
TRHR agonist-1: TRH receptor (human) agonism; 360,000 compounds, 0.18% hits; activation, % at 2 µM; TRHR cells, calcium flux fluo-8, FDSS agonist mode; in the data active = activation above about 30%; also: 0% is about no effect
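Fluo-8-loaded TRHR cells; 10 s baseline, compound added, kinetic Ca2+ fluorescence read 1/s, agonist mode.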
PTHR1 ag: agonists of human PTHR1 parathyroid hormone receptor; Q03431; HEK293 GP2 PTHR1 cells, GloSensor cAMP luminescence, 1 h; Potency, µM (titrated, usually from 115 µM), for the others: top-dose activation, most hits filed as activators; 410,000 compounds, 0.075% hits; AID 743266; also: potency is read from the fitted curve at half-maximal effect; nearly all actives have a fitted effect of over 55% in size
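HEK-293-derived GP2 cells expressing PTHR1 and a GloSensor cAMP reporter, 3,000/well, plated overnight, given luciferin plus IBMX (each 0.5 mM as added) for 1 h at 37 °C, then compound for 1 h at 37 °C. Luminescence was read after 15 min at room temperature.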
HEK293 tox: cytotoxicity in counter-screen for GLP-1R inverse agonists | HEK293 cAMP-luciferase reporter cells, luminescence, 24 h | Potency, µM (top dose mostly 38.3 µM), inactives show at the highest dose activity change, negative = inhibition, usual class: inhibitors | 410,000 compounds, 0.13% hits | AID 624418;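 also: loss of luciferase light is scored as toxicity; potency is read from the fitted curve at half-maximal effect; % is scaled to controls: 0 for no effect and ±100 for the full control effect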
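Quantitative HTS format, 1536 wells, 200 cells/uL seeded. Compounds: 23 nL, 24 h, 37 °C. Detection: luciferase reagent, luminescence at 12 min RT; decreased signal taken as cytotoxic.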
TRHR enhancer-1: TRH receptor (human) allosteric enhancement; P34981; TRHR cells, fluo-8 calcium fluorescence, EC20 TRH enhancement; enhancement, % at 2 µM; 360,000 compounds, 0.66% hits; in the data active = enhancement above about 30%; also: 0% is about no effect
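Enhancer read-out: after compound pinning and an initial kinetic agonist-mode read, an EC20 of TRH (10 nM final) was injected and fluo-8 calcium signal (Ex 480/Em 530) followed at 1 s/cycle for 100 cycles in TRHR-expressing cells.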
GLP-1R inv ag: acts as inverse agonist at human GLP-1 receptor; Potency, µM (doses to about 38.3 µM), for the others: top-dose activity change, negative = inhibition, most hits filed as inhibitors; 410,000 compounds, 1.6% hits; HEK293 GLP-1R CRE-luciferase, luminescence, 24 h; GLP-1R form is constitutively active; also: potency is read from the fitted curve at half-maximal effect; % is scaled to controls: 0 for no effect and ±100 for the full control effect; nearly all actives have a fitted effect of over 55% in size
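Cells are plated, allowed 12 hours at 37 deg C, then treated with compounds for 24 hr before luciferase detection reagent is added and luminescence is read after 12 min at room temperature. The HEK293 line carries constitutively active GLP-1R with a cAMP-responsive reporter.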
TRHR enhancer-2: human TRH receptor allosteric enhancement confirmation; shares compounds with TRHR enhancer-1; TRH receptor cell assay, enhancer confirmation qHTS; activity change, negative = inhibition, % at 46.1 µM; 970 tested, under 10 active; AID 493076;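 also: compound effect scored on response to added TRH at EC20 of 10 nM; 0% is about no effect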
TRHR agonist-2: confirmation of human TRH receptor agonists | TRHR-expressing cells, agonist activation read-out | Potency, µM (titrated, usually from 46.1 µM), without a hit: at the top dose activation, most hits filed as activators | 970 compounds, 8% hits | AID 493078 | shares compounds with TRHR enhancer-1; also: potency is read from the fitted curve at half-maximal effect; 0% is about no effect; nearly all actives have a fitted effect of over 75% in size
An asterisk follows results filed as active; i = inactive; ? = inconclusive; · = no result shown; [ ] = remark or other dose. Unless noted, calls follow the shape of the dose curve; as a rule, active = well fitted curve in the direction sought with a large enough effect; inconclusive = small, poorly fitted or top-dose-only effect, or another doubt; inactive = no such curve, though single readings can be large; an effect the other way counts as inactive or inconclusive.

SMILES	GLP1R ag	TRHR agonist-1	PTHR1 ag	HEK293 tox	TRHR enhancer-1	GLP-1R inv ag	TRHR enhancer-2	TRHR agonist-2
COc1cccc(Cn2c(SCC(=O)N(C)c3ccccc3)nc3ccccc32)c1	·	-1	-35%	-4%	-5	?	·	·
Cc1ccc(NS(=O)(=O)c2ccccc2)c([N+](=O)[O-])c1	1%	·	-12%	0%	·	3%	·	·
CCOCC(=O)Nc1cccc(SC)c1	-1%	1	-1%	-4%	-1	5%	·	·
O=C(COC(=O)c1cccnc1Cl)Nc1cccc(S(=O)(=O)N2CCCCC2)c1	9%	0	-18%	4%	54*	-11%	-6	4%
Clc1ccc(-c2nnc(CNC3CC3)o2)cc1	-5%	-1	13%	9%	-1	19%	·	·
CCN(CC)c1ccc(/C=C2\CCC(/C=N/NC(=O)c3ccc(=O)n(C)c3)=C2N2CCOCC2)cc1	5%	36*	i	12%	11	9%	9	?
O=C(Cc1ccc(Cl)cc1)Nc1ccccc1C(=O)N1CCCC1	0%	0	-18%	3%	70*	5%	?	-1%
COCCOc1cc2ncnc(N3CCC(C(=O)O)CC3)c2cc1OCCOC	-3%	-2	i	-2%	43*	11%	3	-1%
CC(C)(C)C1=NN(c2ccc([N+](=O)[O-])cc2)C(c2ccccc2)C1 (configuration not stated)	8%	1	-12%	1%	-16	?	·	·
O=C(Nc1ccc(S(=O)(=O)N2CCCCC2)cc1)c1ccccc1F	8%	-1	-22%	-9%	-1	-27%	·	·
CC1CCN(CCc2nc3cc(NC(=O)C(C)C)ccc3n2C)CC1	-1%	0	-6%	3%	16	11%	·	·
O=C(Nc1ccccc1Cl)N1CCCN(c2nc(-c3ccccc3)ns2)CC1	6%	1	-37%	-16%	-2	?	·	·
CCN(CC)c1ccc2cc(C(N)=O)c(=O)oc2c1	9%	0	2%[57.5 µM]	286%	4	9%	·	·
Cc1nc2cc(O)ccc2n1C	-5%	2	i	10%	61*	19%	-3	1%
COc1ccc(CCNc2nc3c(c(=O)n(C)c(=O)n3C)n2Cc2ccccc2Cl)cc1OC	·	-1	i	3%	0	1%	·	·
CCOC(=O)CSc1ncnc2c(C(=O)OCC)c3n(c12)CCC3	16%	-1	-21%	7%	2	24%	·	·
COc1ccc(OC(=O)COc2cc(C)ccc2C)cc1	-3%	0	0%	-11%	-3	-8%	·	·
Cc1ccc(S(=O)(=O)NCC(=O)NC2CCCCCC2)cc1	-8%	0	i	-6%	34*	0%	·	·
Cc1ccc(C)c(S(=O)(=O)C(C#N)c2nc3ccccc3nc2N2CCCC2)c1 (configuration not stated)	-2%	27	i	10%	-2	1%	-6	?
COc1cc(/C=N/N(C)C)ccc1OC(=O)c1ccco1	1%	0	-65%	-3%	41*	27%	3	-1%
CCCC(=O)NCCCc1nc2ccccc2n1C(C)C	9%	0	i	-2%	47*	5%	-2	1%
Cc1ccc(C(=O)NCc2nnc(SCC(=O)NC(C)c3ccccc3)n2C)cc1 (configuration not stated)	1%	-1	-8%	-7%	43*	-12%	7	-1%
NC(=O)CN1CCOCCOCCN(CC(N)=O)CCOCCOCC1	9%	-1	i	12%	55*	11%	?	-1%
Nc1ccc2nc3c(=O)n(CCc4ccccc4)c(=O)[nH]c3nc2c1	4%	164*	i	38%	58*	-7%	·	·
CCOC(=O)c1cc(S(=O)(=O)N2CCOCC2)cn1C	3%	0	i	6%	13	17%	·	·
SMILES	GLP1R ag	TRHR agonist-1	PTHR1 ag	HEK293 tox	TRHR enhancer-1	GLP-1R inv ag	TRHR enhancer-2	TRHR agonist-2
CCN(CC)S(=O)(=O)c1ccc(Cl)c(NC(=S)NC(=O)C2CCCC2)c1	10%	1	-87%	?	-6	?	·	·
O=C(Cn1cnc2c(nnn2Cc2ccccc2)c1=O)N1CCN(c2ccccc2)CC1	-4%	-1	-59%	4%	89*	11%	-4	0%
CC(=O)NCCC1CCN(c2nc3nonc3nc2N(C)Cc2ccccc2)CC1	-3%	0	-12%	-10%	47*	11%	-4	0%
Cc1cc(NC(=O)CCN2C(=O)c3ccccc3C2=O)no1	5%	-1	-7%[57.5 µM]	1%	56*	0%	0	-1%
CCc1ccc(OC2=NS(=O)(=O)c3ccccc32)cc1	3%	1	-5%	-18%	8	-20%	·	·
COc1ccc(C(C)=O)cc1COC(=O)Cc1cc(OC)c(OC)c(OC)c1	27%	29	-8%	4%	-3	32%	-4	-1%
CCN(CC)CC(O)Cn1c2ccccc2c2ccccc21 (configuration not stated)	18%	0	i	16%	3	?	·	·
CCOC(=O)c1cnc(NCc2ccc(Cl)cc2)c2ccccc12	·	0	-80%	-17%	5	?	·	·
C#CCn1cccc(C(=O)Nc2ccc(OC)cc2)c1=O	3%	0	-20%	2%	45*	10%	-3	-1%
C/C(=N\NC(=O)c1ccc(Cn2cc(Br)cn2)o1)c1ccc(NC(=O)c2ccoc2C)cc1	-12%	0	-19%	?	61*	?	10	8%
COc1ccc(OCCOc2ccc(S(=O)(=O)N3CCCC3)cc2[N+](=O)[O-])cc1	2%	0	-11%	9%	3	?	·	·
C/C(CC(=O)Nc1cccc(C(F)(F)F)c1)=N\NC(=O)Cc1ccccc1	13%	0	-63%	2%	58*	?	2	1%
COc1ccc(CCNC(=O)CN2CCOc3ccccc32)cc1OC	-1%	0	i	0%	58*	17%	1	0%

Source: PubChem BioAssay (National Center for Advancing Translational Sciences (NCATS))
